Article PMC7862700, “An all-to-all approach to the identification of sequence-specific readers for epigenetic DNA modifications on cytosine”

What was measured:
Test in all cases: DAPPL (digital affinity profiling via proximity ligation, sequencing); 10 mM Tris-HCl pH 7.5, 50 mM NaCl, 1 mM DTT, 4% glycerol, room temperature, 30 min; GST-TFs on glutathione beads, 16-mer random dsDNA library, 0.1% formaldehyde crosslink after washing; high values mean tight binding
Conditions in all cases: protein: recombinant; tags: N-terminal GST; dsDNA, one strand shown
FLI1 = target: T1, FLI1 (Homo sapiens, UniProt Q01543 1-452)
T1 sequence: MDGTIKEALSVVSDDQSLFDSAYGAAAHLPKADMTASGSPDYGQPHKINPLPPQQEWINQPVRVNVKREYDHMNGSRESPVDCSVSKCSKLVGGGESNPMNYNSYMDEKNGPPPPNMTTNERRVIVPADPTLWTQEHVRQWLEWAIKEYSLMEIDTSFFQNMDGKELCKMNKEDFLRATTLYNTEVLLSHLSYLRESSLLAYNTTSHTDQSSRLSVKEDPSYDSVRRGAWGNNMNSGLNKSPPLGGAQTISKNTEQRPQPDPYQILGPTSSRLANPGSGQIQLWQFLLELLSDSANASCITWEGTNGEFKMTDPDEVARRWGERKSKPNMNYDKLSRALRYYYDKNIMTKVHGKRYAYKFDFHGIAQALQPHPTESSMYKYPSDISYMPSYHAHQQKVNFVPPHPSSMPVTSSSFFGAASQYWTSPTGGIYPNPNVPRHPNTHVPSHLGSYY
Outline: (§1)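 Each value of binding signal is a hexamer's read frequency for a factor divided by the same hexamer's frequency in the tag-only sample. Barcoded, bead-captured GST fusions of human transcription factors made in yeast were pooled with that sample and incubated with 200 nmole of a random double-stranded 16-mer DNA library in Tris/NaCl/DTT/glycerol buffer at room temperature for 30 min. Washing, 0.1% formaldehyde crosslinking, proximity ligation, PCR and Illumina NextSeq500 sequencing followed.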

ELK1 = target: T2, ELK1 (Homo sapiens, UniProt P19419 1-428)
T2 sequence: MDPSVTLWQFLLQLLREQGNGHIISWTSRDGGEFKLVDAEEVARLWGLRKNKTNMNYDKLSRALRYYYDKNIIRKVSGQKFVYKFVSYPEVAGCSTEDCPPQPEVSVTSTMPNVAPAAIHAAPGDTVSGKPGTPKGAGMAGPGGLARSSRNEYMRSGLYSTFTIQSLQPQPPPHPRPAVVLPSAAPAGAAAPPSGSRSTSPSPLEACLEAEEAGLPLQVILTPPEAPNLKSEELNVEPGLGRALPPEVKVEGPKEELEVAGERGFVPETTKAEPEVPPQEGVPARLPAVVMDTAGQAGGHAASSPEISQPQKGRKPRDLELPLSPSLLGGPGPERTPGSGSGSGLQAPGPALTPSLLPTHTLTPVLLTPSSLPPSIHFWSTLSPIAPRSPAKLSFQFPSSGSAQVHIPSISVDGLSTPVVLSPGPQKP
Outline: as §1

GABPA = target: T3, GABPA (Homo sapiens, UniProt Q06546 1-454)
T3 sequence: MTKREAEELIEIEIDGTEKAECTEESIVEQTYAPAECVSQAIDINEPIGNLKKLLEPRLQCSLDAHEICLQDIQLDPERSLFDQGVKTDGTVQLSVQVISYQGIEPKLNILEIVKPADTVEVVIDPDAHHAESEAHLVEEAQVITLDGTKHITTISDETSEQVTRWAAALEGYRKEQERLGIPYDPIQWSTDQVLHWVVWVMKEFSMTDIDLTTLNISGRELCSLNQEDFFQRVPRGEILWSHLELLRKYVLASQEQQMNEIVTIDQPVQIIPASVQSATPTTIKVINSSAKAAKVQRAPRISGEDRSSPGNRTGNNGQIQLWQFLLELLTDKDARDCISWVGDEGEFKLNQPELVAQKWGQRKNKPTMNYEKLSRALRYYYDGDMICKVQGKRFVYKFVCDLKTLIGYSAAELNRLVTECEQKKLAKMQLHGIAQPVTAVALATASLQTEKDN
Outline: as §1

ERG = target: T4, ERG (Homo sapiens, UniProt P11308 1-479)
T4 sequence: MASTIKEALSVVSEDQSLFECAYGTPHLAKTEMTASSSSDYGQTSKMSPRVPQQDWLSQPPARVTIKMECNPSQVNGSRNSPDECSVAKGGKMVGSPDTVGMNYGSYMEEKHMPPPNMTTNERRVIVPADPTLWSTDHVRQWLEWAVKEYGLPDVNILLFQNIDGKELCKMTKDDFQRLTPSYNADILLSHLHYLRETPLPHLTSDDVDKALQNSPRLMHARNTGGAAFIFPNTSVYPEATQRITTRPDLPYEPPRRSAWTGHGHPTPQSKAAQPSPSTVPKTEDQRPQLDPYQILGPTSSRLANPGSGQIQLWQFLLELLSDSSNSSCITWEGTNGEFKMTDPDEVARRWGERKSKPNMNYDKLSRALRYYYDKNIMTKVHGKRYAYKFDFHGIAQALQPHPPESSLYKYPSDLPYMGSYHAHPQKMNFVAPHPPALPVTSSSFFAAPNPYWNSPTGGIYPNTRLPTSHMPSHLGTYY
Outline: as §1

ELF1 = ELF1 (Homo sapiens, UniProt P32519 1-619)
Chain of ELF1 (P32519 whole entry): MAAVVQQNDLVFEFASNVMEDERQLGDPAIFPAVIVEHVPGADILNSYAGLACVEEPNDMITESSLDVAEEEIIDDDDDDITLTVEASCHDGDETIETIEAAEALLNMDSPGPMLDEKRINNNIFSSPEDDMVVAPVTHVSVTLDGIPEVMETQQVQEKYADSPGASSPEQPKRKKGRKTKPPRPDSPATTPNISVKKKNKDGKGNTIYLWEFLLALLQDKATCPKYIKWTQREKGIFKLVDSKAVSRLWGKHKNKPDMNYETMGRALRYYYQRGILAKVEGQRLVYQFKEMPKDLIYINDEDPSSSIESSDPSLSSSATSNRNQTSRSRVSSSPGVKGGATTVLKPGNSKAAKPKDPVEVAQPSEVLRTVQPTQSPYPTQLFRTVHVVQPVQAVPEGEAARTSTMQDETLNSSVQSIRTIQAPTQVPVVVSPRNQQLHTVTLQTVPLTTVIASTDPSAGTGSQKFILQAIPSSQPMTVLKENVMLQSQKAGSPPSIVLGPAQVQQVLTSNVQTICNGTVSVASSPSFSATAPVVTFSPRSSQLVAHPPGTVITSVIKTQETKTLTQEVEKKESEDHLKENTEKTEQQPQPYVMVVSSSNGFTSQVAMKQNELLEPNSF
Outline: as §1

EHF = target: T5, EHF (Homo sapiens, UniProt Q9NZC4 1-300)
T5 sequence: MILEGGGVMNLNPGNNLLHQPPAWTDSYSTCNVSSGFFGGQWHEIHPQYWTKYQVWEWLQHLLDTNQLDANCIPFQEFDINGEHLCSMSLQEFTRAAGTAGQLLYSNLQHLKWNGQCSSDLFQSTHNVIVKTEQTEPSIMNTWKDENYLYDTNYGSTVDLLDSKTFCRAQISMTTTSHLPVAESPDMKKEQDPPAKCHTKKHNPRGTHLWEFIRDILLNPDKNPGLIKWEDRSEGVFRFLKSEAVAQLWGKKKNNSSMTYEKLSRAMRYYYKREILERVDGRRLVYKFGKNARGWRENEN
Outline: as §1

SPI1 = SPI1 (Homo sapiens, UniProt P17947 1-270)
Outline: as §1

SPIB = SPIB (Homo sapiens, UniProt Q01892 1-262)
Chain of SPIB (Q01892 whole entry): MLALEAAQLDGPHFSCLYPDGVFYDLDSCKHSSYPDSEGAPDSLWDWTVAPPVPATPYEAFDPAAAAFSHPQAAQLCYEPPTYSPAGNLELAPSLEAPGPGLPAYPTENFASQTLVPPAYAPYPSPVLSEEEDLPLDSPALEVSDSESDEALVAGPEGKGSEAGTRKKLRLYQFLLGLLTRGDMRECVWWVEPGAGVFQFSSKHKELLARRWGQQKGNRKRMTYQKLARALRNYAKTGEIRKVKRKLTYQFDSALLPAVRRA
Outline: as §1

ELK3 = target: T6, ELK3 (Homo sapiens, UniProt P41970 1-407)
T6 sequence: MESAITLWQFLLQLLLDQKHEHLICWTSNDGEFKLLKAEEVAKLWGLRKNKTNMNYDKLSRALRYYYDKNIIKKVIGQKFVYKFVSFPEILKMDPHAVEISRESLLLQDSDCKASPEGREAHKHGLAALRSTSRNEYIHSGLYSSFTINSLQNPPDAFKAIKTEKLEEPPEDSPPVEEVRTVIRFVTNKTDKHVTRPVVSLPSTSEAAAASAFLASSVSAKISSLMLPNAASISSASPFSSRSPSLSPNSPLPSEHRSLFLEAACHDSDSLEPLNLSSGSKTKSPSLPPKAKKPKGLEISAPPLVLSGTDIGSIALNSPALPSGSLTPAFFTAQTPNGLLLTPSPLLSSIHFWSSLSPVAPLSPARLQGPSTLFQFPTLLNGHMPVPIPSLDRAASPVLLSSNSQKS
Outline: as §1

Sequence | binding signal (FLI1) | binding signal (ELK1) | binding signal (GABPA) | binding signal (ERG) | binding signal (ELF1) | binding signal (EHF) | binding signal (SPI1) | binding signal (SPIB) | binding signal (ELK3)
ACACAA | 1.14 fold enrichment (6-mer frequency, TF over GST control) | 1.17 fold enrichment (6-mer frequency, TF over GST control) | 1.12 fold enrichment (6-mer frequency, TF over GST control) | 1.17 fold enrichment (6-mer frequency, TF over GST control) | 1.23 fold enrichment (6-mer frequency, TF over GST control) | 1.21 fold enrichment (6-mer frequency, TF over GST control) | 1.17 fold enrichment (6-mer frequency, TF over GST control) | 1.21 fold enrichment (6-mer frequency, TF over GST control) | 1.19 fold enrichment (6-mer frequency, TF over GST control)
AGTACA | 1.13 fold enrichment (6-mer frequency, TF over GST control) | 1.16 fold enrichment (6-mer frequency, TF over GST control) | 1.12 fold enrichment (6-mer frequency, TF over GST control) | 1.19 fold enrichment (6-mer frequency, TF over GST control) | 1.08 fold enrichment (6-mer frequency, TF over GST control) | 1.13 fold enrichment (6-mer frequency, TF over GST control) | 1.17 fold enrichment (6-mer frequency, TF over GST control) | 1.07 fold enrichment (6-mer frequency, TF over GST control) | 1.31 fold enrichment (6-mer frequency, TF over GST control)
TGCGTT | 1.04 fold enrichment (6-mer frequency, TF over GST control) | 1.09 fold enrichment (6-mer frequency, TF over GST control) | 1.17 fold enrichment (6-mer frequency, TF over GST control) | 1.12 fold enrichment (6-mer frequency, TF over GST control) | 1.12 fold enrichment (6-mer frequency, TF over GST control) | 1.08 fold enrichment (6-mer frequency, TF over GST control) | 1.1 fold enrichment (6-mer frequency, TF over GST control) | 1.11 fold enrichment (6-mer frequency, TF over GST control) | 1.13 fold enrichment (6-mer frequency, TF over GST control)
TGACTC | 1.49 fold enrichment (6-mer frequency, TF over GST control) | 1.39 fold enrichment (6-mer frequency, TF over GST control) | 1.4 fold enrichment (6-mer frequency, TF over GST control) | 1.39 fold enrichment (6-mer frequency, TF over GST control) | 1.36 fold enrichment (6-mer frequency, TF over GST control) | 1.27 fold enrichment (6-mer frequency, TF over GST control) | 1.27 fold enrichment (6-mer frequency, TF over GST control) | 1.42 fold enrichment (6-mer frequency, TF over GST control) | 1.41 fold enrichment (6-mer frequency, TF over GST control)
CCATTG | 1.33 fold enrichment (6-mer frequency, TF over GST control) | 1.16 fold enrichment (6-mer frequency, TF over GST control) | 1.32 fold enrichment (6-mer frequency, TF over GST control) | 1.19 fold enrichment (6-mer frequency, TF over GST control) | 1.15 fold enrichment (6-mer frequency, TF over GST control) | 1.19 fold enrichment (6-mer frequency, TF over GST control) | 1.25 fold enrichment (6-mer frequency, TF over GST control) | 1.05 fold enrichment (6-mer frequency, TF over GST control) | 1.16 fold enrichment (6-mer frequency, TF over GST control)
CCGGTA | 1.48 fold enrichment (6-mer frequency, TF over GST control) | 1.51 fold enrichment (6-mer frequency, TF over GST control) | 1.46 fold enrichment (6-mer frequency, TF over GST control) | 1.7 fold enrichment (6-mer frequency, TF over GST control) | 1.5 fold enrichment (6-mer frequency, TF over GST control) | 1.62 fold enrichment (6-mer frequency, TF over GST control) | 1.45 fold enrichment (6-mer frequency, TF over GST control) | 1.59 fold enrichment (6-mer frequency, TF over GST control) | 1.41 fold enrichment (6-mer frequency, TF over GST control)
AATTCA | 1.29 fold enrichment (6-mer frequency, TF over GST control) | 1.23 fold enrichment (6-mer frequency, TF over GST control) | 1.35 fold enrichment (6-mer frequency, TF over GST control) | 1.33 fold enrichment (6-mer frequency, TF over GST control) | 1.31 fold enrichment (6-mer frequency, TF over GST control) | 1.27 fold enrichment (6-mer frequency, TF over GST control) | 1.29 fold enrichment (6-mer frequency, TF over GST control) | 1.33 fold enrichment (6-mer frequency, TF over GST control) | 1.47 fold enrichment (6-mer frequency, TF over GST control)
